Source: PubChem BioAssay AID2599 (Sanford-Burnham Center for Chemical Genomics, 2010)
The whole screen tested about 330,000 compounds, of which about 5,800 (1.8%) were called active.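 How the source made its calls: active means inhibition above about 50% at the single tested dose (limit read from the data); inactive means the rest.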 Shown is part of a subset that was picked to be rich in actives.

What follows are compounds tested against Sentrin-specific protease 6 (Homo sapiens) (UniProt Q9GZR1) (assay: inhibition of human SENP6 catalytic domain – biochemical, luminescence, uHTS, primary screen (AID 2599;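 further: plate controls were DMSO wells with enzyme for no effect and DMSO wells lacking enzyme for full effect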)). Details: Recombinant SENP6 catalytic domain, aminoluciferin luminescence; at 10 µM; stronger effect = higher value.
Sequence of Sentrin-specific protease 6 (Homo sapiens) (Q9GZR1 628-1112 limits assumed): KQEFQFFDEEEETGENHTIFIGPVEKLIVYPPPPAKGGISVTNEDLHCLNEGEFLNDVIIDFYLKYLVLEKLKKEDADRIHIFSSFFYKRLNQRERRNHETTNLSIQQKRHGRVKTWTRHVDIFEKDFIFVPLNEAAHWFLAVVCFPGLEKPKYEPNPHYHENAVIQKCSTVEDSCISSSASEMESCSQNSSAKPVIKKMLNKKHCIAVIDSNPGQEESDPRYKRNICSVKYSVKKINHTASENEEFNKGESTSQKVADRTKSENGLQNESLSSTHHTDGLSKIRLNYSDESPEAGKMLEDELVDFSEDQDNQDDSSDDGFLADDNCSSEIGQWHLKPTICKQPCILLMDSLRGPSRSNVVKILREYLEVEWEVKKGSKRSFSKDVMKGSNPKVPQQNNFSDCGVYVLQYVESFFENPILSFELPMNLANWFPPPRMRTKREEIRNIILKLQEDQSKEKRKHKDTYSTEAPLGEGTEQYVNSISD

Compound | inhibition
COc1cccc(C(=O)Nc2nc3ccc(S(C)(=O)=O)cc3s2)c1 | 89.1% (active)
CC1=NN(C(=O)CCc2ccccc2O)C(O)(C(F)(F)F)C1 (stereo not given) | 13.7% (inactive)
CC(=O)Nc1ccc(OCCC[n+]2cccc(C(=O)[O-])c2)cc1 | -17.4% (inactive)
COc1ccc(OC)c(C(=O)c2coc3ccc(OC)cc23)c1 | -18.1% (inactive)
Cc1cccc(C(=O)Nc2ccc(C(=O)N/N=C/c3cccc(C)n3)cc2)c1 | -5% (inactive)
COc1cccc(C(=O)Nc2nnc(S(=O)(=O)N(C)c3ccccc3)s2)c1 | 12.8% (inactive)
O=C(O)c1ccc(N=NN2CCOCC2)cc1 | 17.8% (inactive)
Cc1ccc(NC(=O)CSCC(=O)Nc2sccc2C#N)cc1 | 0.055% (inactive)
Cc1cc(=O)[nH]c(N/N=C/c2ccc3c(c2)OCCO3)n1 | -9.26% (inactive)
COc1cccc(N2CC(C(=O)NCc3n[nH]c(=O)c4ccccc34)CC2=O)c1 (stereo not given) | -13.6% (inactive)
CCc1ccc(CN(C)C(=O)C2CCC(=O)N(Cc3cccc(OC)c3)C2)nc1 (stereo not given) | -7.64% (inactive)
COc1cc(/C=N/Nc2nn3cnnc3c3ccccc23)cc(OC)c1OC | 2.31% (inactive)
Nc1ccc(-c2nnc(-c3ccccc3)o2)cc1 | 61.5% (active)
CCOC(=O)Cc1csc(SCC(=O)NC(C)C23CC4CC(CC(C4)C2)C3)n1 (stereo not given) | -13.9% (inactive)
CC(=O)Oc1ccc2c(=O)oc(-c3ccc([N+](=O)[O-])cc3)nc2c1 | 32.4% (inactive)
COc1cccc(C(=O)Nc2ccc(N3CCCC3)cc2)c1 | 97.6% (active)
CC(C)n1c(NCc2c[nH]c3ccccc23)nc2ccccc21 | 9.71% (inactive)
O=C(NCC1CCCO1)c1cc2c(s1)CCCC2 (stereo not given) | 6.51% (inactive)
S=c1[nH]nc(-c2cc(-c3ccccc3)n[nH]2)n1/N=C/c1c2ccccc2cc2ccccc12 | -3.75% (inactive)
COc1ccc(NS(=O)(=O)c2cc(C(=O)Nc3ccccc3C(=O)O)ccc2C)cc1 | -2.27% (inactive)
CCCN1Cc2cccc(C(=O)NCc3ccccc3)c2C1=O | 10.8% (inactive)
CC(C)CCNC(=O)CC1C(=O)N(Cc2ccccc2)C(C)c2nc3ccccc3n21 (stereo not given) | -1.07% (inactive)
Cc1nnc2n1N=C(c1ccccc1)CS2 | 0.225% (inactive)
O=C(c1ccc(S(=O)(=O)c2ccccc2)cc1)N1CCCCCC1 | -8.79% (inactive)
NC(N)=NCCCc1cn(CC(=O)N2CCNCC2)nn1 | -12% (inactive)
COc1cc(NC(=S)N2CCCC(C)C2)c(OC)cc1Cl (stereo not given) | 1.77% (inactive)
Cc1cccc(NC(=O)c2ccc3ccccc3n2)n1 | 77.2% (active)

Compound | inhibition
CCOC(=O)C1(Cc2cccc(OC)c2)CCCN(S(=O)(=O)c2cccnc2)C1 (stereo not given) | -9.47% (inactive)
Cc1ccc(SC(CC(=O)c2ccc(C(C)(C)C)cc2)C(=O)O)cc1 (stereo not given) | -11.7% (inactive)
Cc1cccc(N=Nc2c(C)[nH]n(-c3ccccc3)c2=O)c1 | -17.2% (inactive)
O=C(Oc1ccc(-c2nc(-c3ccccn3)no2)cc1)c1ccccc1 | 97.9% (active)
CCN(CC)S(=O)(=O)c1ccc(-c2cn3ccc(C)cc3n2)cc1 | 11.7% (inactive)
Nc1ccccc1/C=N\N=C/c1ccccc1N | 60.6% (active)
CN(C)C(CNC(=O)CCCOc1ccccc1)c1ccco1 (stereo not given) | -5.38% (inactive)
CCCCCCc1cc2cc(-c3nnc(-c4ccccc4)o3)c(=O)oc2cc1O | -12.7% (inactive)
O=C(c1cnccn1)N1CCN(S(=O)(=O)c2cccc(Cl)c2)CC1 | -6.78% (inactive)
COc1ccc2c(C)cc(SCC(=O)NCC3CCCO3)nc2c1 (stereo not given) | 2.3% (inactive)
Cc1ccc(NC(=O)c2cc(-c3ccccc3O)n[nH]2)cc1C | -12.4% (inactive)
CC(C)=C(NC(=O)c1ccccc1)C(=O)N/N=C(\C)c1ccccc1O | -21.8% (inactive)
N#Cc1cc([N+](=O)[O-])ccc1Oc1cccc(/C=N/NC(=O)c2ccc(Cl)cc2)c1 | -30.8% (inactive)
Cn1ccc(=Nc2ccc(NC(=O)c3ccc(N=c4ccn(C)c5ccc([N+](=O)[O-])cc45)cc3)cc2)cc1 | 0.718% (inactive)
CCc1ccc(NC(=O)C(=O)NNC(=O)c2cccs2)cc1 | 85.8% (active)
CCOc1ccc(S(=O)(=O)N2CCC(C(=O)OCc3ccc(OC)cc3)CC2)cc1 | -11.1% (inactive)
Cc1nnc(CN(C)Cc2cn[nH]c2-c2ccc(-c3ccccc3)cc2)o1 | -1.7% (inactive)
CC(C)c1nc(SCC(=O)NC(=O)NC(C)(C)C)n[nH]1 | -25.6% (inactive)
Cc1ccc(NC(=O)CSc2nc(=O)n(CCN(C)C)c3c2CCCC3)c(C)c1 | -3.87% (inactive)
O=C(N/N=C/c1cccnc1)c1ccc(NC(=O)c2ccc(F)cc2)cc1 | -21.5% (inactive)
O=C(O)CSc1nccn1-c1cccc(Cl)c1 | -22.5% (inactive)
CCOC(=O)c1cnc(COc2ccccc2Cl)[nH]c1=O | -27.6% (inactive)
CCN1CC=C2C(C#N)=C(N)C(C#N)(C#N)[C@H](c3ccoc3)[C@H]2C1 | 72.9% (active)
COc1ccc(S(=O)(=O)NCC(=O)NC2CC2)cc1OC | -8.69% (inactive)
Cc1cccc(NS(=O)(=O)c2ccc(C(=O)NCC(C)(C)N3CCOCC3)cc2)c1C | 4.82% (inactive)
C/C(=N\NC(=S)Nc1ccc(C)cc1)c1cc2ccccc2o1 | -7.73% (inactive)
COc1c(C=O)c(CCN(C)C(=O)c2ccc(F)cc2)cc2c1OCO2 | -13.8% (inactive)

Compound | inhibition
COc1ccc(S(=O)(=O)NC(C)C(=O)N2CCCCCC2)cc1 (stereo not given) | -11.4% (inactive)
Cc1c(C(C)CCCO)oc(=O)c2c1Oc1c(C)c(C(C)C[C@@H](C)O)oc(=O)c1C2 (stereo not given in full) | 13.7% (inactive)
O=C(/C=N/O)Nc1ccccc1 | -8.91% (inactive)
CCCN1C(=O)C(Cc2nc3ccccc3c(=O)n2-c2ccccc2)c2cc(C)ccc21 (stereo not given) | -13.2% (inactive)
O=C(Nc1ccccc1)c1ccc2c(c1)OCCCO2 | 86.7% (active)
Cn1c(-c2ccc(C(=O)c3ccccc3)s2)nc2ccccc21 | 68.7% (active)
Cc1cccc2c(=O)n3c(nc12)CCCCC3 | 9.44% (inactive)
O=C(Nc1ccc(C2CC2(Cl)Cl)cc1)c1cccc([N+](=O)[O-])c1 (stereo not given) | 76.9% (active)
O=C(ON=C1CCN(S(=O)(=O)c2ccccc2)CC1)c1ccc(Cl)cc1 | 55.9% (active)
Cc1c(Cl)cccc1NC(=O)CC1SC(=NCC2CCCO2)NC1=O (stereo not given) | -0.542% (inactive)
Cc1c(Cl)cccc1NC(=O)Nc1ccc(C(=O)N2CCCC2)cc1 | 61.5% (active)
CC(C)n1c(COc2ccccc2)nc2ccccc21 | -4.84% (inactive)
COc1ccc2oc(=O)cc(CN3CCOCC3)c2c1 | -0.296% (inactive)
CC(Sc1nnc(COc2ccccc2)n1-c1ccccc1)C(=O)O (stereo not given) | -16.5% (inactive)
Oc1c(Br)cc(/C=N/NC(=S)NCC2CCCO2)cc1Br (stereo not given) | -26.9% (inactive)
O=C(Nc1nc2ccc([N+](=O)[O-])cc2s1)c1ccncc1 | 91.5% (active)
COc1ccc(-c2nc(-c3ccccc3)no2)c(OC)c1 | 97.7% (active)
CC(C)(C)n1nc2c(c1NC(=O)c1cc3ccccc3o1)CSC2 | 2.49% (inactive)
CC(C)c1ccc(C(=O)OC2CCOC2=O)cc1 (stereo not given) | -5.48% (inactive)
CCOC(=O)c1cccnc1NC(=O)c1ccncc1 | -2.78% (inactive)
c1ccc(-n2nc3ccccc3n2)cc1 | -28.4% (inactive)
Cc1ccc(NS(=O)(=O)c2c(C)[nH]c(C)c2C(=O)N2CCCCC2)c(C)c1 | -8.53% (inactive)
CSc1ccc(/C=N/NC(=O)c2cccc(Cl)c2)cc1 | 94.4% (active)
O=C(COC(=O)c1c2c(nc3ccccc13)CCCC2)c1ccc(Br)s1 | -21.7% (inactive)
O=C(COc1ccc(Cl)cc1)NCc1nnc(SCC(=O)NCC2CCCO2)o1 (stereo not given) | -1.58% (inactive)
CN(Cc1c(F)cccc1Cl)C(=O)CNC(=O)c1ccc2c(c1)OCO2 | -13.3% (inactive)
CC1(C)CC(=O)C=C(NCCCN2CCCC2=O)C1 | 4.58% (inactive)

Compound | inhibition
CC(C)Cn1c(N)c(C(=O)NCc2cccs2)c2nc3ccccc3nc21 | 80.7% (active)
Cc1cc2nc(SCCN3CCOCC3)[nH]c2cc1C | 1.61% (inactive)
CC(=O)N1C(C)c2ccccc2C(C)(C)CC12CCCCC2 (stereo not given) | 5.42% (inactive)
Cc1nn(C)c(C)c1S(=O)(=O)N1CCC(CO)(Cc2ccc(Cl)cc2)CC1 | -8.17% (inactive)
O=C(COC(=O)c1ccccc1Cl)NC1CCCCCCC1 | -12.9% (inactive)
COc1ccc(Cl)cc1NS(=O)(=O)c1cccc(C(=O)NCC2CCCO2)c1 (stereo not given) | -6.29% (inactive)
CNC(=O)c1sc(NCc2ccccc2OC)nc1C | 8.32% (inactive)
CN1C/C(=C/c2cccs2)C(=O)/C(=C\c2cccs2)C1 | 8.32% (inactive)
COC(CNC(=O)Cn1ncc2ccsc2c1=O)OC | -0.866% (inactive)
COc1ccccc1C(=O)NNC(=O)c1ccc(NC(=O)c2ccccc2)cc1 | 5.14% (inactive)
CSCCC(NC(=O)c1ccccc1)C(=O)N1CCN(Cc2ccc(Cl)cc2)CC1 (stereo not given) | -6.84% (inactive)
COc1ccc(/C=C2\SC(=S)N(CC(=O)NNC(=O)c3ccncc3)C2=O)cc1 | -3.66% (inactive)
Cc1ccc(N2C(=O)C3C4C=CC(CC4)C3C2=O)cc1Cl (stereo not given) | 14.5% (inactive)
C[n+]1ccc(C(=O)NCc2ccccc2)cc1 | -12.9% (inactive)
Cc1ccc(-c2cn3cc(C)ccc3n2)cc1 | 65.4% (active)
C=CCN(CC=C)C(=O)COC(=O)c1n[nH]c2ccccc12 | -20.6% (inactive)
COc1cccc(NC(=O)COC(=O)c2ccc3ccccc3n2)c1 | -3.74% (inactive)
CNc1nc(Nc2ccc(C)c(Cl)c2)nc(N)c1[N+](=O)[O-] | 99.7% (active)
O=c1c2ccccc2ncn1/N=C/c1ccccc1 | 85.3% (active)
CSc1nnc2ccc(-c3ccc(C)cc3)nn12 | -11.1% (inactive)
O=S(=O)(c1cnccc1N1CCN(/N=C/c2ccc(Br)cc2)CC1)N1CCCCC1 | -13.3% (inactive)
CCOC(=O)c1cc(C)sc1NC(=O)C1CCC1 | -29.2% (inactive)
COc1cc(SC)ccc1C(=O)NCCOc1ccccc1Cl | 13.4% (inactive)
CS(=O)(=O)Nc1ccccc1N=C(c1ccccc1)c1ccccc1 | -6.12% (inactive)
